Screening data: PubChem, University of Kansas High Throughput Screening Laboratory
mHTT CaM bind – disrupts binding of mutant huntingtin to calmodulin | AID 1671202 | 190,000 tested, 3.6% active | AlphaScreen His-mHTT/GST-CaM binding, luminescence | inhibition, % at 15 µM | P42858;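 note: 0% = both proteins with DMSO and 100% = one protein alone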
Pf apPOL block – Pf-apPOL DNA polymerase inhibition. 210,000 tested, 0.25% active. inhibition, % at 10 µM. Recombinant Pf-apPOL, molecular beacon fluorescence, 1.5 h. AID 1794808
An asterisk follows results filed as active. This excerpt belongs to a sample that is enriched for hits. Cut-off read from the data, not from the text of the source: active = inhibition above about 50%; inactive = the rest.

Results for OCCN(CCO)c1nc(N2CCCCC2)c2nc(N(CCO)CCO)nc(N3CCCCC3)c2n1 ?
Pf apPOL block: 61*

Results for COc1cccc(-c2nc(C3CCN(C(=O)c4cccc(C)c4)CC3)no2)c1 ?
mHTT CaM bind: 6; Pf apPOL block: 6

Results for c1ccc(-c2cc3ncnc(N4CCSCC4)c3s2)cc1 ?
Pf apPOL block: -7

What do the screens show for `O=C(NCc1cccc(Cl)c1)c1cc2n(n1)CCCN(Cc1cccc(F)c1)C2=O`?
mHTT CaM bind: 6; Pf apPOL block: -3

Results for COc1cc(C2CC(=O)Oc3c(C(CCN4CCCC(C)C4)c4ccc(N(C)C)cc4)c(OC)cc(OC)c32)cc(OC)c1OC (centres undefined) ?
mHTT CaM bind: 86*; Pf apPOL block: -4

What do the screens show for `CCCCNC(=O)C1CCCN(c2ccc(N3CCOCC3)nn2)C1` (centres undefined)?
mHTT CaM bind: 0; Pf apPOL block: -4

What do the screens show for `CCn1nc(C)cc1C(=O)Nc1nc(-c2cccs2)cs1`?
mHTT CaM bind: -5; Pf apPOL block: -11

What do the screens show for `O=C(c1nnn(-c2ccccc2F)c1-c1ccccn1)N1CC=C(c2ccccc2)CC1`?
mHTT CaM bind: 84*; Pf apPOL block: -10

Results for Cc1cccc(C2=NN(C(=O)CN3CCOCC3)C(c3ccccc3F)C2)c1 (centres undefined) ?
mHTT CaM bind: 36; Pf apPOL block: 4

How did Cc1ccc(NC(=O)CSc2cn(C)c3ccccc23)c(C)c1 do in these assays?
mHTT CaM bind: 6; Pf apPOL block: -2

Results for CNc1ccc(C(=O)N2CCOC(COc3ccc4c(c3)CCCC4)C2)cc1 (centres undefined) ?
mHTT CaM bind: 52*; Pf apPOL block: -7

Results for CN(C)c1cccc(C(=O)NCC2CCN(c3cc(-c4ccccn4)[nH]n3)CC2)c1 ?
mHTT CaM bind: 55*; Pf apPOL block: 0

Results for CC1=NN(c2ccccc2)C(=O)/C1=C/c1ccc(-c2ccc(Cl)c(C(=O)O)c2)o1 ?
mHTT CaM bind: 77*; Pf apPOL block: -3

Results for CC(C)C(=O)N1CCN(c2ccc([N+](=O)[O-])c(NCCc3ccccc3)c2)CC1 ?
mHTT CaM bind: 33; Pf apPOL block: -6

How did CCOc1ccc(C(=O)NCC2(O)CCCC2)cc1 do in these assays?
mHTT CaM bind: 0; Pf apPOL block: -8

What do the screens show for `CC(=O)c1ccc2[nH]c3ccccc3c2c1`?
mHTT CaM bind: -4; Pf apPOL block: 3

How did CN(C)c1ccc(CN2CCc3c([nH]c4ccccc34)C2)cc1 do in these assays?
mHTT CaM bind: 60*; Pf apPOL block: -40

What do the screens show for `COc1ccc(OCC(=O)N2CCc3cn(C)c4cccc(c34)C2)cc1`?
mHTT CaM bind: 33; Pf apPOL block: -6

What do the screens show for `COc1ccccc1NC(=O)N1CCc2c(c(COCc3cccc(F)c3)nn2C)C1`?
mHTT CaM bind: 20; Pf apPOL block: -3

Results for COc1ccc2c(c1)CN(Cc1ccc(Cl)cc1)CO2 ?
mHTT CaM bind: 12; Pf apPOL block: -9

What do the screens show for `N#CC1=C(N)n2c(s/c(=C\c3ccc(O)cc3)c2=O)=C(C(N)=O)C1c1ccc(O)cc1` (centres undefined)?
mHTT CaM bind: 53*; Pf apPOL block: -4

What do the screens show for `COc1ccc(CC(=O)Nc2ccc(-c3ccn[nH]3)cc2)cc1`?
mHTT CaM bind: -6; Pf apPOL block: -3

How did Cc1ccc(NC2=C(n3nnc4ccccc43)C(=O)c3ccccc3C2=O)cc1 do in these assays?
mHTT CaM bind: 52*; Pf apPOL block: 3

How did O=c1[nH]c2ccc(Cl)cc2c(-c2ccccc2)c1Sc1ncn[nH]1 do in these assays?
mHTT CaM bind: 5; Pf apPOL block: -4

How did Cc1ccc(-c2nc(C)cc(OCC(=O)NCc3ccccc3)n2)cc1 do in these assays?
mHTT CaM bind: -20; Pf apPOL block: -7

What do the screens show for `COc1cc(CN2CCc3nc(Nc4ccc5c(c4)OCO5)ncc3C2)ccc1OC(C)C`?
mHTT CaM bind: 82*; Pf apPOL block: 0

How did Cc1ccc(CNC(=O)Cn2nc(N3CCCCCC3)c3ccccc3c2=O)cc1 do in these assays?
mHTT CaM bind: -2; Pf apPOL block: -3

Results for N#CC1=C(N)Oc2cc(O)ccc2C1c1ccc(Br)cc1 (centres undefined) ?
mHTT CaM bind: 27; Pf apPOL block: -13

How did O=C1Nc2ccc(Br)cc2/C1=C/c1cccc(Cl)c1 do in these assays?
mHTT CaM bind: 40; Pf apPOL block: 3

How did O=C(NC1CCCC1)c1ccc2ncc3c(=O)n(-c4ccc(F)cc4)[nH]c3c2c1 do in these assays?
mHTT CaM bind: 3; Pf apPOL block: 0

What do the screens show for `COc1cc(C2=NC(=CC=Cc3ccccc3)C(=O)O2)cc(OC)c1OC`?
Pf apPOL block: -10

What do the screens show for `COc1ccc(NC(=O)CN(c2ccc(Cl)cc2)S(=O)(=O)c2ccccc2)cc1OC`?
mHTT CaM bind: 76*; Pf apPOL block: -6

What do the screens show for `Cn1cc2c3c(cccc31)CN(C(=O)C1CCCCC1)CC2`?
mHTT CaM bind: 62*; Pf apPOL block: -6

Results for Cc1nnc(CNC(=O)CN2CCN(c3ccccc3)C2=O)o1 ?
mHTT CaM bind: -15; Pf apPOL block: -10

Results for CC(C)(C)n1nc2c(c1-n1cccc1)CN(C(=O)c1cc(-c3ccco3)[nH]n1)C2 ?
mHTT CaM bind: 99*; Pf apPOL block: 82*

What do the screens show for `COc1ccc(CNC(=O)C2CC(=O)N(c3ccc4oc(C)nc4c3)C2)cc1OC` (centres undefined)?
mHTT CaM bind: 1; Pf apPOL block: -4

What do the screens show for `Cc1cccc(C(=O)N2CCc3c(c(C(=O)NCc4ccc5c(c4)OCO5)nn3C)C2)c1`?
mHTT CaM bind: 62*; Pf apPOL block: -8

What do the screens show for `COc1ccc(CN2CCc3cc(OC)c(OC)cc3C2)cc1OC`?
mHTT CaM bind: -2; Pf apPOL block: 7

What do the screens show for `Cc1ccccc1CNC(=O)c1ccc2c(c1)n(C)c(=O)c1ccnn12`?
mHTT CaM bind: 16; Pf apPOL block: 4

Results for N#CC1=C(N)N(c2ccc(Br)cc2F)C2=C(C(=O)CCC2)C1c1cccs1 (centres undefined) ?
mHTT CaM bind: 54*; Pf apPOL block: 0

How did Cc1nc2ccccc2n1CC(O)COc1ccc(C(=O)c2ccccc2)cc1 (centres undefined) do in these assays?
mHTT CaM bind: 8; Pf apPOL block: -14

How did CC(=O)Nc1ccc(Nc2nc(-c3ccc(Cl)cc3)cs2)cc1 do in these assays?
mHTT CaM bind: 76*; Pf apPOL block: -3

Results for CC1=NN(C(=O)c2ccccc2)C(O)(c2ccc(Br)cc2)C1 (centres undefined) ?
mHTT CaM bind: 17; Pf apPOL block: -3

Results for Cc1nnc(N2C(=O)C(O)=C(C(=O)c3ccco3)C2c2cccc([N+](=O)[O-])c2)s1 (centres undefined) ?
mHTT CaM bind: 1; Pf apPOL block: -5

Results for CC(C)C(=O)N(C)CC(=O)N1N=C(c2cccn2C)CC1c1ccc(Cl)cc1 (centres undefined) ?
mHTT CaM bind: 78*; Pf apPOL block: -7

What do the screens show for `O=C(O)c1ccc(C2Nc3ccc(I)cc3C3C=CCC32)cc1` (centres undefined)?
mHTT CaM bind: 97*; Pf apPOL block: 6

How did COc1ccc(S(=O)(=O)Nc2nc3ccc(Cl)cc3s2)cc1 do in these assays?
mHTT CaM bind: 0; Pf apPOL block: 3

What do the screens show for `CCOc1cccc(/C=C2\NC(=O)N(Cc3ccc(Cl)cc3)C2=O)c1O`?
mHTT CaM bind: -5; Pf apPOL block: -1

Results for O=[N+]([O-])c1cccc(-c2ncnn2-c2cccc(C(F)(F)F)c2)c1 ?
mHTT CaM bind: 2; Pf apPOL block: -1
